Data on 30 molecules can be found in PubChem BioAssay (EPA / NIEHS).

Several values for one entry are separate records, joined by “and”; a condition that tells them apart may be missing. Identical values can stand only once. The source holds several records for some structures; these can differ, active in one and inactive in another. Activity calls are given as the source filed them. How the source made its calls: active means hit-call score of the fitted dose curve at least 0.9, where 1 is the maximum; inactive means score below 0.9.

Chain of Hypoxia-inducible factor 1-alpha (Homo sapiens) (Q16665 whole entry, looked up): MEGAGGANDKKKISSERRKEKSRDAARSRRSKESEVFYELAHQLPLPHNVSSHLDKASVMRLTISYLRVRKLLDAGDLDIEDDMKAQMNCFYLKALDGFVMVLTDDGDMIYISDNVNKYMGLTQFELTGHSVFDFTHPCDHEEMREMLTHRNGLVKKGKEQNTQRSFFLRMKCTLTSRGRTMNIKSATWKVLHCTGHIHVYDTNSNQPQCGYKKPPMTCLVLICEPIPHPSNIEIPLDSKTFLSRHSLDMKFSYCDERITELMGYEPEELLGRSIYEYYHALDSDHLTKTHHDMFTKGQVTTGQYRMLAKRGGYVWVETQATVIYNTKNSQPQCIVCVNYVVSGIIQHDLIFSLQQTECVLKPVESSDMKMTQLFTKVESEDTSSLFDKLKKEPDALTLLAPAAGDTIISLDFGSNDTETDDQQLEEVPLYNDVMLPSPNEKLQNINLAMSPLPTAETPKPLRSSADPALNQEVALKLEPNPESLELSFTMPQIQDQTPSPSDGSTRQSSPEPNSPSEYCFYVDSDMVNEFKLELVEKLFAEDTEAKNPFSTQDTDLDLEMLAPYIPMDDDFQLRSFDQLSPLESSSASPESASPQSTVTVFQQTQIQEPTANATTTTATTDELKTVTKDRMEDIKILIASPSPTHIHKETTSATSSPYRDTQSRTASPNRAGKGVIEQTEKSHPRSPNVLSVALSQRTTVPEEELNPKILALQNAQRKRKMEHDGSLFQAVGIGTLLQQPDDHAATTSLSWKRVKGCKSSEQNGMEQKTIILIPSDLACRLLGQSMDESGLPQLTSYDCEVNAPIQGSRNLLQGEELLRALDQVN

The target in one assay is Hypoxia-inducible factor 1-alpha (Homo sapiens) (UniProt Q16665). Briefly: ATG_HIF1a_CIS: Attagene CIS-FACTORIAL HepG2 Assay for human Hypoxia Inducible Factor 1 (HIF1A) (AID 2282951). As to conditions: HepG2 Attagene cis-factorial HIF1a reporter transcription; actives raise or lower the signal. An outline of the steps:
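HepG2 cells transiently transfected with multiplexed cis-promoter reporter units; reporter mRNA read 24 h after dosing by RT-PCR, 6-FAM primer-extension labelling, HpaI digestion and capillary electrophoresis. Bidirectional fit versus DMSO baseline.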
With `CCCN(CCC)c1c([N+](=O)[O-])cc(C(F)(F)F)c(N)c1[N+](=O)[O-]`, the AC50 was 13 µM (active).
In the case of `COC(=O)c1ccccc1C(=O)O`, the molecule was classed as inactive.
Consider `C=CCOC(Cn1ccnc1)c1ccc(Cl)cc1Cl` (centres undefined), for which the AC50 was 17.4 µM (active).
As to `CSC(=O)c1cccc2nnsc12`, the molecule was called inactive.
Still for that read-out and setting: for `CC(=O)S[C@@H]1CC2=CC(=O)CC[C@]2(C)[C@H]2CC[C@@]3(C)[C@@H](CC[C@@]34CCC(=O)O4)[C@H]12` the value was “inactive”.
On the same count and under the same terms, for `c1ccc2[nH]c(-c3cscn3)nc2c1` the value was “inactive”.
As to `C[C@]12C[C@H](O)[C@H]3[C@@H](CCC4=CC(=O)CC[C@@]43C)[C@@H]1CC[C@@H]2C(=O)CO`, the AC50 was 55.9 µM (active) and the call was inactive.
In the case of `OB(O)O`, the outcome was inactive.
In the case of `S=C(S)NCCNC(=S)S.[Mn+2].[S-]C([S-])=NCCN=C([S-])[S-].[Zn+2]`, the AC50 is 18.3 µM (active) and 976 nM (active); the molecule was called inactive.
Turning to `COC(=O)c1ccc(CNS(C)(=O)=O)cc1S(=O)(=O)NC(=O)Nc1nc(OC)cc(OC)n1`, the outcome was inactive.
In the case of `O=C(c1ccccc1)C1CCCCC1`, the result was inactive.
In the case of `COC(=O)c1c(Cl)nn(C)c1S(=O)(=O)NC(=O)Nc1nc(OC)cc(OC)n1`, the outcome was inactive.

The target in another assay is Hepatocyte nuclear factor 6 (Homo sapiens) (UniProt Q9UBC0). Briefly: ATG_HNF6_CIS: Attagene CIS-FACTORIAL HepG2 Assay for human Hepatocyte Nuclear Factor 6 (HNF6) (AID 2282952). To be noted: HepG2 Attagene cis-factorial HNF6 reporter transcription; actives raise or lower the signal. Put shortly: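 Cells are HepG2 carrying transiently transfected cis-promoter reporter units. Treatment lasts 24 h, after which reporter transcripts are reverse-transcribed, amplified, FAM-labelled and sized by capillary electrophoresis. DMSO serves as baseline.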
Chain of Hepatocyte nuclear factor 6 (Homo sapiens) (Q9UBC0 whole entry, looked up): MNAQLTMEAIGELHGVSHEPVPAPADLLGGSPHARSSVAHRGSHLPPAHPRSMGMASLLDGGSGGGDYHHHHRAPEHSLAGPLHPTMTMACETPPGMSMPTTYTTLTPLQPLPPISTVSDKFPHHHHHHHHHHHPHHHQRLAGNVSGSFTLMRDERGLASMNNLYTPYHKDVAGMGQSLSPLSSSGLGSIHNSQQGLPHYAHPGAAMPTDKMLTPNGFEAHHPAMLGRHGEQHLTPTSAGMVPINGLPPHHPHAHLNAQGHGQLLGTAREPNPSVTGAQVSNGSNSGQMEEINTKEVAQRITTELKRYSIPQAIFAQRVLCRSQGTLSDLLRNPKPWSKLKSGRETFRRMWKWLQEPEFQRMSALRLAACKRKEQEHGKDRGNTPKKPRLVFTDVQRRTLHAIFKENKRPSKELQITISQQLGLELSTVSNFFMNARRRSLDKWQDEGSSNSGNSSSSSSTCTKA
On to `CCCCOC(=O)[C@@H](C)Oc1ccc(Oc2ccc(C(F)(F)F)cn2)cc1`, for which the result was inactive.
On the same count and under the same terms, the same measure for `CCOC(=O)c1ccc(O)cc1`: “inactive”; for `COC(=O)c1ccccc1S(=O)(=O)NC(=O)Nc1nc(OC(F)F)cc(OC(F)F)n1`: “inactive”.
The same measure, in the same setting: the same measure for `COC(=O)c1cccc(C)c1S(=O)(=O)NC(=O)Nc1nc(OCC(F)(F)F)nc(N(C)C)n1`: “inactive”; for `CCC(O)=C1C(=O)CC(C(=O)O)CC1=O` (centres undefined): “inactive”.
The same measure, in the same setting: the same measure for `CCCCOC(=O)C(C)Oc1ccc(Oc2ccc(C(F)(F)F)cn2)cc1` (centres undefined): “inactive”; for `COC(=O)CSc1cc(N=c2sc(=O)n3n2CCCC3)c(F)cc1Cl`: “inactive”.
In the case of `COc1nc(C)nc(NC(=O)NS(=O)(=O)c2ccccc2OCCCl)n1`, the call was inactive.
The same measure, in the same setting: the same measure for `N[C@@H](Cc1cc(I)c(Oc2ccc(O)c(I)c2)c(I)c1)C(=O)O`: “inactive”.
As to `CCCCC(CC)CN1C(=O)C2C3C=CC(C3)C2C1=O` (centres undefined), the call was inactive.
On the same count and under the same terms, for `C[C@]12CC[C@@H]3c4ccc(O)cc4C[C@@H](CCCCCCCCCS(=O)CCCC(F)(F)C(F)(F)F)[C@H]3[C@@H]1CC[C@@H]2O` (some centres undefined) the value was “inactive”.
Turning to `CC(C)CCCCCCc1ccc(O)cc1`, the molecule was classed as inactive.
With `O=C(c1ccc(O)cc1O)c1ccc(O)cc1O`, the outcome was inactive.
The same measure, in the same setting: for `CN(C)C(=O)Nc1ccc(Cl)c(Cl)c1` the value was “inactive”.
The same measure, in the same setting: the same measure for `COCCO`: “inactive”.
Same read-out and setting: the same measure for `N#CSCSc1nc2ccccc2s1`: “inactive”.
`CCOC(=O)COc1cc(-n2ncc(C(F)(F)F)c(C)c2=O)c(F)cc1Cl`: the call was inactive.
Same read-out and setting: the same measure for `C#C[C@]1(O)CC[C@H]2[C@@H]3CCC4=CC(=O)CC[C@@H]4[C@H]3CC[C@@]21CC`: “inactive”.
With `CCCN(CCC)c1c([N+](=O)[O-])cc(C(F)(F)F)c(N)c1[N+](=O)[O-]`, the AC50 was 50 µM (active).
For `COC(=O)c1ccccc1C(=O)O`, the molecule was called inactive.
On the same count and under the same terms, for `C=CCOC(Cn1ccnc1)c1ccc(Cl)cc1Cl` (centres undefined) the value was “inactive”; for `CSC(=O)c1cccc2nnsc12`, “inactive”; for `CC(=O)S[C@@H]1CC2=CC(=O)CC[C@]2(C)[C@H]2CC[C@@]3(C)[C@@H](CC[C@@]34CCC(=O)O4)[C@H]12`, “inactive”.
The same measure, in the same setting: for `c1ccc2[nH]c(-c3cscn3)nc2c1` the value was “inactive”; for `C[C@]12C[C@H](O)[C@H]3[C@@H](CCC4=CC(=O)CC[C@@]43C)[C@@H]1CC[C@@H]2C(=O)CO`, “inactive”; for `OB(O)O`, “inactive”.
On to `S=C(S)NCCNC(=S)S.[Mn+2].[S-]C([S-])=NCCN=C([S-])[S-].[Zn+2]`, for which the molecule was called inactive.
Still for that read-out and setting: the same measure for `COC(=O)c1ccc(CNS(C)(=O)=O)cc1S(=O)(=O)NC(=O)Nc1nc(OC)cc(OC)n1`: “inactive”; for `O=C(c1ccccc1)C1CCCCC1`: “inactive”.
Still for that read-out and setting: the same measure for `COC(=O)c1c(Cl)nn(C)c1S(=O)(=O)NC(=O)Nc1nc(OC)cc(OC)n1`: “inactive”.

Broadly, the AC50 is the midpoint of the concentration-response curve, whichever way the signal moves.
